The source of these data is PubChem BioAssay (Tox21).

Records with an inconclusive call do not appear. Activity calls are given as the source filed them. Calls come from the whole dose curve; as a rule, active = well fitted cell-killing curve with a large enough effect in the repeat runs; inconclusive = weak or mixed curves, or effect the other way; inactive = flat fitted curve, though single readings scatter.
% is set by controls: 0 for no effect and ±100 for the full control effect; potency is the fitted concentration of half-maximal effect.

The test can be described thus: qHTS assay to identify small molecule antagonists of the estrogen related receptor signaling pathway with the pleiotropic PPARgamma coactivator (PGC) cell viability counter screen (AID 1224822;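 note: viability read after 17.5 h compound exposure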). The conditions noted are these: ERR/PGC reporter cell line viability counter screen; series mostly up to 92.2 µM; viability change, negative = cytotoxic: at the top concentration. From the text:
National Center for Advancing Translational Sciences [NCATS]
NIH Chemical Genomics Center [NCGC]
U.S. Environmental Protection Agency [EPA]
National Institutes of Environmental Health Sciences [NIEHS]
National Toxicology Program [NTP]
U.S. Food and Drug Administration [FDA]
Estrogen related receptors (ERRs), the first orphan nuclear receptors discovered, play an important role in the control of cellular energy metabolism. ERRs are required for high-energy production in response to the environmental challenges. The pleiotropic PPARgamma coactivator (PGC) is a major partner of ERR and a key regulator in energy homeostasis. Together they have been implicated in the etiology of metabolic disorders such as Type 2 diabetes and metabolic syndrome. ERR-alpha was also identified as an adverse marker for breast cancer progression; ERR-alpha-positive tumors have a poor prognosis. To screen and to identify environmental compounds that perturb the ERR and PGC/ERR signaling pathways could provide valuable information for potential therapeutic or preventive measures in the treatment of metabolic disease. To differentiate true PGC/ERR antagonists or agonist from cytotoxic substances, the assay is multiplexed with cell viability assay.
Tox21 Assay Protocol Summary:
The PGC/ERR cells were dispensed at 2,000 cells/5 ul/well in 1536-well white plates using a Multidrop dispenser. After the assay plates were incubated at a 37 C/5% CO2 incubator for 6 hours, 23 nL of compounds dissolved in DMSO, positive and negative controls or DMSO only was transferred to the assay plate by a pin tool. The plates were incubated at 37 C for 17.5 hours. 1 ul/well of CellTiter-Fluor reagent was added into the assay plates using a Flying Reagent Dispenser. After 30 min incubation at 37 C/5% CO2, the fluorescence intensity in the plates was measured using a ViewLux plate reader.
As for `O=[N+]([O-])c1c2ccccc2cc2ccccc12`, the “viability change, negative = cytotoxic” value was -7.02% (inactive).

Consider `O=[N+]([O-])c1cc([N+](=O)[O-])c2ccccc2c1`, for which the “viability change, negative = cytotoxic” value was 13.1% (inactive).

Take `C=CCC1=C(C)C(OC(=O)C2C(C=C(C)C)C2(C)C)CC1=O` (stereo not given): the “viability change, negative = cytotoxic” value was -18.5% (inactive).

As for `O=S(=O)(c1ccc(Cl)cc1)c1ccc(Cl)cc1`, the “viability change, negative = cytotoxic” value is 3.11% (inactive).

As for `ClC1=C(Cl)[C@]2(Cl)[C@@H]3[C@@H]4C[C@@H]([C@H]5O[C@@H]45)[C@@H]3[C@@]1(Cl)C2(Cl)Cl`, the “viability change, negative = cytotoxic” value was -20.5% (inactive).

As to `Nc1ccc(Sc2ccc(N)cc2)cc1`, the “viability change, negative = cytotoxic” value was -5.28% (inactive).

As for `CCCCCCCCc1ccc(O)cc1`, the Potency is 52.4 µM (active).

`O=c1[nH]c2ccccc2n1CCCN1CCC(n2c(=O)[nH]c3cc(Cl)ccc32)CC1`: the Potency was 23.7 µM (active).

As for `CC(C)Oc1cccc(NC(=O)c2ccccc2C(F)(F)F)c1`, the “viability change, negative = cytotoxic” value is -1.8% (inactive).

For the molecule `CS(=O)(=O)c1ccc(C(=O)C2C(=O)CCCC2=O)c([N+](=O)[O-])c1`, the “viability change, negative = cytotoxic” value was -1.76% (inactive).

With `O=C(O)COc1nc(Cl)c(Cl)cc1Cl`, the “viability change, negative = cytotoxic” value is 5.86% (inactive).

Regarding `CCOCCOC(C)=O`, the “viability change, negative = cytotoxic” value was 14.3% (inactive).

As for `CCCSP(=O)(OCC)SCCC`, the “viability change, negative = cytotoxic” value was -6.45% (inactive).

Take `c1ccc2c(c1)OCC(C1=NCCN1)O2` (stereo not given): the “viability change, negative = cytotoxic” value is -9.43% [at 46.1 µM] (inactive).

As for `CC1(C)CC/C(=C/c2ccc(Cl)cc2)C1(O)Cn1cncn1` (stereo not given), the “viability change, negative = cytotoxic” value is -7.4% (inactive).
